The record followed here is PubChem BioAssay AID1044 (The Scripps Research Institute Molecular Screening Center, 2008).

Each structure is given as a SMILES string. Out of some 16,000 compounds screened, about 240 (1.5%) were called active. The list comes from a sample in which actives are over-represented; it also holds similar structures and randomly drawn compounds. Values without a mark were called inactive. Cut-off read from the data, not from the text of the source: active = activation above about 80%; inactive = the rest.

Chain of Sphingosine 1-phosphate receptor 1 (Homo sapiens) (P21453 whole entry, looked up): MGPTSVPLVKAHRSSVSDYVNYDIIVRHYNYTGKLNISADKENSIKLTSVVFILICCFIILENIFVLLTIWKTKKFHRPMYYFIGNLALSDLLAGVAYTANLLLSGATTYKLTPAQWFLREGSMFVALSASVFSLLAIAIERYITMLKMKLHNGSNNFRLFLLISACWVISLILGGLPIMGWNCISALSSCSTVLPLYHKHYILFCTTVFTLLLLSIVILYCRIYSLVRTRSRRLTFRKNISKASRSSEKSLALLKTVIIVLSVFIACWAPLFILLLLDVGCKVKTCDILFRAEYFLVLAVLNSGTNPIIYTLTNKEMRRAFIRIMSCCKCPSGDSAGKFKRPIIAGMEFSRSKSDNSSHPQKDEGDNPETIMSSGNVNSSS

This assay concerns the target Sphingosine 1-phosphate receptor 1 (Homo sapiens) (UniProt P21453). Description: activates the human S1P1 receptor (AID 1044). As to conditions: S1P1 agonist cell-based reporter assay; at 4.5 µM; stronger effect = higher value.
Consider `CCOC(=O)c1c(-c2ccco2)csc1NC(=O)Nc1ccc(Cl)cc1`, for which the activation was -5.82%.
With `O=S(=O)(O)Oc1c[nH]c2ccccc12`, the activation is -5.88%.
On to `Cc1nc(C(F)(F)F)ccc1C(=O)NCCNc1ncccc1C(F)(F)F`, for which the activation was 3.52%.
`O=S(=O)(Oc1cccc(C(F)(F)F)c1)c1cc(S(=O)(=O)c2ccccc2)cs1`: the activation is 4.61%.
For the compound `CO/N=C(/C)c1ccc2c(c1)CCO2`, the activation was -16.7%.
Consider `CCCc1c(C(=O)O)cnn1-c1ccc(Cl)cc1`, for which the activation was -21.8%.
Regarding `N/C(=N\O)c1ccc2nonc2c1`, the activation is 23.9%.
Consider `Cc1ccc(NC(C(=O)O)c2ccccc2)cc1` (stereo unspecified), for which the activation is 81.5% (active).
Regarding `COc1cc(-c2n[nH]c(=S)n2Cc2ccccc2)cc(OC)c1OC`, the activation is -18.1%.
For the compound `COC(=O)c1sccc1NC(=S)Nc1ccc(C)cc1`, the activation was -27.1%.
Next, `O=C(Nc1ccc(Cl)cc1)c1csc(COc2ccc3nonc3c2)n1`: -33.9%.
Next, `CCOC(=O)c1c(N/N=C\c2ccccc2O)n[nH]c1C`: -16.7%; `O=C1c2ccc3c4c(ccc(c24)C(=O)N1c1ccccc1)C(=O)N(c1ccccc1)C3=O`: -6.17%.
Consider `Cc1nn(S(=O)(=O)c2ccc(Cl)cc2)cc1-c1ccccc1`, for which the activation was -1.3%.
As to `COc1cccc(NC(=S)NNC(=S)NC2CC3CCC2C3)c1` (stereo unspecified), the activation is 97.7% (active).
Next, `O=C(O)c1nccnc1C(=O)O`: -16.2%.
In the case of `NNC(=O)CSc1nnc(-c2ccccc2)n1-c1ccccc1`, the activation is 2.03%.
With `COC(=O)C1=C(NNc2ccccc2)CSC1`, the activation was 6.31%.
Next, `CCCCc1c(COC)nc(-c2ccc(Cl)cc2)[nH]c1=O`: -10.5%.
With `Cc1cc(CNCC(O)C(F)(F)F)no1` (stereo unspecified), the activation was -6.99%.
Regarding `CCc1ccc(S(=O)(=O)Nc2ccc(C)c(NS(C)(=O)=O)c2)cc1`, the activation was 6.03%.
As for `CCc1cccc(C)c1N(C(C)=O)C1=NCCC(=O)S1`, the activation was -5.03%.
Next, `CO/N=C1\C(=O)N(C)c2ccccc21`: -2.23%; `COc1cccc2cc(C(=O)O)oc12`: -0.93%.
Turning to `CC(C)S(=O)(=O)c1cscc1N/C=C(/C#N)C(=O)c1cccs1`, the activation was 21.3%.
With `COc1ccc(/C=C(\NC(=O)c2ccccc2)C(=O)N/N=C/c2ccc3c(c2)OCO3)cc1`, the activation is 7.34%.
Next, `CCOC(=O)NN(C(=O)OCC)c1c(C)c(C)c(C)c(C)c1C`: 6.8%; `Cc1nnsc1-c1nnc(SCC(=O)c2ccc3c(c2)OCO3)n1C1CC1`: 0.92%; `CCOC(=O)C/C(N)=C(\C#N)C(=O)OCC`: -0.14%.
Next, `CNC(=O)c1ccccc1Sc1ccccc1C(=O)NC`: -10.2%.
`COC(=O)c1cc(C(N)=O)c(SC)s1`: the activation is -10.8%.
Take `O=C(NCc1ccc(F)cc1F)c1cc(C(F)(F)F)cc(C(F)(F)F)c1`: the activation is -5.72%.
Consider `O=C1OC2(CCCCC2)OC1c1ccccc1` (stereo unspecified), for which the activation is -9.78%.
Next, `O=C(CCN1CCN(C(c2ccccc2)c2ccccc2)CC1)c1ccccc1`: 1.07%; `COc1ccc2c(c1)CCCC2=Nc1ccccc1C(F)(F)F`: 76.9%.
For `Cc1c(-c2cnc(NC(=O)c3ccccc3)s2)sc2ccc(Cl)cc12`, the activation was 7.33%.
As to `C/C(=N\NC(N)=S)c1cc2cc(Cl)ccc2o1`, the activation is 7.17%.
For the compound `Cc1csc(/N=C/N(C)C)c1C#N`, the activation is -3.89%.
Next, `CSc1nc2c(c(/C=C/c3ccccc3)c1C#N)CCC2`: -18.1%; `O=[N+]([O-])c1ccc(-c2ccc(I)cc2)cc1`: 1.05%.
`N#Cc1ccc(N2CCSCC2)cc1[N+](=O)[O-]`: the activation was -27.1%.
As for `CC(C)S(=O)(=O)/C(C#N)=C/c1ccccc1OC(F)(F)F`, the activation is -23.8%.
Take `O=C(Nc1ccc(OCc2ccccc2)cc1)OCC1CN(Cc2ccccc2)CCO1` (stereo unspecified): the activation is 43.9%.
In the case of `COc1ccc(CCNCC(O)Cn2ccc3ccccc32)cc1OC` (stereo unspecified), the activation is 5.51%.
Next, `S=C(NNC(=S)NC1CC2C=CC1C2)NC1CC2C=CC1C2` (stereo unspecified): -6.61%.
Turning to `Cc1cc(Cl)ccc1NC(=S)NNC(=S)Nc1ccc(F)cc1`, the activation was 25.2%.
As for `CC1(NC(=O)OCc2ccccc2)CC1NC(=O)OCc1ccccc1` (stereo unspecified), the activation is 11.9%.
For `Cc1cc(CNC(=O)c2cc(C)n(C)n2)no1`, the activation was 0.51%.
Take `O=C(/C(=N\N=C\c1ccc2c(c1)OCO2)c1ccccc1)c1ccccc1`: the activation is 101% (active).
Consider `O=c1c2c(nc3nc[nH]n13)CCC2`, for which the activation is 1.21%.
Turning to `FC(F)(F)C1=CC=NCCN1`, the activation is 1.36%.
Turning to `N#Cc1sccc1Br`, the activation is -1.57%.
For the compound `O=S(=O)(c1ccccc1)c1cc(C(F)(F)F)cc(C(F)(F)F)c1`, the activation is 1.62%.
Take `CCOC(=O)c1cc(C)nc(Sc2ccccc2NC(=O)Nc2ccc(Cl)cc2)c1C#N`: the activation is -5.59%.
Next, `CSC(C)C(=O)/C=C/N(C)C` (stereo unspecified): -15.9%.
In the case of `c1ccc2sc(-c3csc(-c4ccc5c(c4)OCCO5)n3)nc2c1`, the activation is 7.46%.
Next, `NC(=O)c1sccc1Br`: -10.4%.
`Cc1ccc(S(=O)(=O)NC(=O)NCCSCc2ccco2)cc1`: the activation is -7.47%.
For `CC(C)(C)OC(=O)n1ccc2cc(Br)ccc21`, the activation was 111% (active).
For `O=C(CSc1nnc(-c2ccncc2)n1Cc1ccccc1)Nc1nnc(-c2ccco2)s1`, the activation is 4.05%.
On to `O=C(NNC(=S)Nc1ccccc1Cl)c1ccc(OC(F)(F)F)cc1`, for which the activation is 91.2% (active).
In the case of `c1ccc2c(c1)NC(C1Nc3ccccc3O1)O2` (stereo unspecified), the activation was -3.26%.
As for `CCOC(=O)c1sc2ccccc2c1N`, the activation was -24.7%.
Next, `COc1c(Br)cc(C#N)cc1Br`: -9.06%; `O=C(CSc1ccc(Cl)cc1)NCCSCc1ccco1`: 3.06%.
Next, `Cn1nc(-c2ccccc2)cc1N`: -14.4%.
